Results on 21 molecules are retold here after PubChem BioAssay.

SMILES strings stand for the structures. “And” between values parts separate entries of the source, which are not always exact repeats. Equal entries are not always repeated. The source holds several records for some structures; these can differ, active in one and inactive in another. The source made the active and inactive calls.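 How the source made its calls, unless noted: active means mean z-score across replicates of 1.96 or higher in either the MELAS or the Rieske mutant cell line; inactive means the rest.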 Where a SMILES comes first, the peptide text is derived from it.

Test [1] is described as follows: sensitizers of A549 cells to miR-34 induction, primary screen, imaging, A549 dox-inducible miR-34, nuclei and caspase counts (AID 1347080;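 active means compounds whose cell count with miR-34 switched on is under 0.7 times the count with it off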). As to conditions: A549 miR-34 inducible, Hoechst nuclei count, 48 h.
Test [2] can be described thus: survival rescue of mitochondrial mutant cells in low glucose, primary screen, MELAS cybrids, Rieske KO mouse fibroblasts, CellTiter-Glo (AID 1508586).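 Further: z relative to plate mean and SD of compound and empty wells.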
Setting [3] is: stronger effect = lower value, cell number ratio, induced over uninduced.
Where [4] appears, read: measured here: relative caspase fold change +Dox/-Dox.
Where [5] appears, read: measured here: total cells with miR-34 induction, stronger effect = lower value.
The mark [6] stands for this setting: measured here: total cells without miR-34 induction.
Where [7] appears, read: MELAS cybrid survival, CellTiter-Glo 48 h, stronger effect = higher value.
Where [8] appears, read: Rieske KO mouse fibroblast survival, CellTiter-Glo 72 h.
Further: test concentration not given here.

For `C[C@]12CCC(=O)C=C1CC[C@@H]1[C@H]2C(O)C[C@@]2(C)[C@H]1CC[C@@]2(O)C(=O)CO` (stereo partly specified), the fold change is 0.923 (inactive) in test [1] (setting [3]) and 0.886 in test [1] (setting [4]). Also, the cell count amounted to 5230 in test [1] (setting [5]) and 5670 in test [1] (setting [6]). The z-score in test [2] (setting [7]) was -0.31 (inactive); in test [2] (setting [8]), -0.201.

Consider `CN(C)Cc1ccc(S(=O)(=O)n2ccc(C=CC(=O)NO)c2)cc1`, for which the fold change in test [1] (setting [3]) was 0.784 (inactive); in test [1] (setting [4]) it was 0.443. In addition, the figures for the cell count in test [1] (setting [5]) and in test [1] (setting [6]) were 1500 and 1910, respectively. Besides, the z-score in test [2] (setting [7]) was -0.566 (inactive); in test [2] (setting [8]), -0.298.

On to `Cc1cnc(NC(=O)Nc2cc(Br)c(C)cc2OCC2CNCCO2)cn1` (stereo unspecified), for which the fold change was 1.11 (inactive) in test [1] (setting [3]) and 0.742 in test [1] (setting [4]). Further, the cell count came out at 1910 in test [1] (setting [5]) and 1730 in test [1] (setting [6]). The z-score in test [2] (setting [7]) was 0.916 (inactive); in test [2] (setting [8]), -0.0359.

As to `O=C(Nc1ccccc1)N1CCN(c2nc(-c3ccccc3)ns2)CC1`, the fold change in test [1] (setting [3]) was 1.02 (inactive); in test [1] (setting [4]) it was 0.483. In addition, the results for the cell count in test [1] (setting [5]) and in test [1] (setting [6]) were 7250 and 7080, respectively. The z-score in test [2] (setting [7]) was -0.215 (inactive); in test [2] (setting [8]), 0.0401.

In the case of `Cc1cc(CS(=O)(=O)c2ccccc2)cc(OCc2ccc(CN3CCCC3CO)cc2)c1` (stereo unspecified), the fold change in test [1] (setting [3]) is 0.932 (inactive); in test [1] (setting [4]), 0.28. Further, the cell count was found to be 7820 in test [1] (setting [5]) and 8380 in test [1] (setting [6]). Further, the figures for the z-score in test [2] (setting [7]) and in test [2] (setting [8]) were 0.0407 (inactive) and 0.831, respectively.

`CC(C)c1ccc(NC(=O)Cn2cnc3c2c(=O)n(C)c(=O)n3C)cc1`: the fold change in test [1] (setting [3]) was 0.933 (inactive); in test [1] (setting [4]), 1.42. The cell count stood at 7540 in test [1] (setting [5]) and 8090 in test [1] (setting [6]). In addition, the z-score in test [2] (setting [7]) is 0.298 (inactive); in test [2] (setting [8]), -0.444.

`NC(=O)c1ncn(C2OC(CO)C(O)C2O)c1N` (stereo unspecified): the results for the fold change in test [1] (setting [3]) and in test [1] (setting [4]) were 0.801 (inactive) and 0.953, respectively. In addition, the cell count in test [1] (setting [5]) was 7500; in test [1] (setting [6]), 9360. In addition, the z-score in test [2] (setting [7]) was 0.179 (inactive); in test [2] (setting [8]), 0.0953.

Consider `COCC(NC(=O)c1cnc(C)s1)C(=O)NC(COC)C(=O)NC(Cc1ccccc1)C(=O)C1(C)CO1` (stereo unspecified), for which the results for the fold change in test [1] (setting [3]) and in test [1] (setting [4]) were 0.898 (inactive) and 1.09, respectively. For the same molecule, the cell count worked out at 714 in test [1] (setting [5]) and 796 in test [1] (setting [6]). The z-score in test [2] (setting [7]) was 0.992 (inactive); in test [2] (setting [8]), -0.399.

Take `Cc1c(O)cccc1C(=O)NC(CSc1ccccc1)C(O)CN1C[C@H]2CCCC[C@H]2CC1C(=O)NC(C)(C)C` (stereo partly specified): the fold change is 0.999 (inactive) in test [1] (setting [3]) and 0.485 in test [1] (setting [4]). Further, the cell count in test [1] (setting [5]) and in test [1] (setting [6]) was 7710 throughout. The z-score in test [2] (setting [7]) is -0.177 (inactive); in test [2] (setting [8]), -0.0438.

`COc1cccc2c1C(=O)c1c(O)c3c(c(O)c1C2=O)C[C@@](O)(C(=O)CO)CC3O[C@H]1CC(N)C(O)C(C)O1` (stereo partly specified): the fold change in test [1] (setting [3]) was 0.879 (inactive) and 1.08 (inactive); in test [1] (setting [4]), 1.03 and 0.95. The cell count in test [1] (setting [5]) was 1470 and 1780; in test [1] (setting [6]) it was 1680 and 1650. Moreover, the z-score in test [2] (setting [7]) was 5.38 (active) and -0.136 (inactive); in test [2] (setting [8]), 4.45 and -2.31.

In the case of `Nc1ncnc2c1ncn2C1OC(CO)C(O)C1O` (stereo unspecified), the fold change in test [1] (setting [3]) is 0.838 (inactive) and 0.824 (inactive); in test [1] (setting [4]), 0.867 and 1.17. For the same molecule, the cell count in test [1] (setting [5]) is 6490 and 8470; in test [1] (setting [6]) it was 7740 and 10300. For the same molecule, the z-score was -0.00177 (inactive) and -0.197 (inactive) in test [2] (setting [7]); -2.04 and 0.972 in test [2] (setting [8]).

As to `CC1CC(C(=O)O)C2CC[C@]3(C)C(=CC[C@H]4[C@@]5(C)CCC(O)C(C)(C)[C@@H]5CC[C@]43C)[C@H]2C1C` (stereo partly specified), the fold change in test [1] (setting [3]) is 0.867 (inactive); in test [1] (setting [4]), 0.88. Further, the cell count is 8220 in test [1] (setting [5]) and 9470 in test [1] (setting [6]). In addition, the z-score in test [2] (setting [7]) is -0.234 (inactive); in test [2] (setting [8]), 0.804.

With `O=C(C=Cc1ccc(CN(CCO)CCc2c[nH]c3ccccc23)cc1)NO`, the fold change in test [1] (setting [3]) is 0.866 (inactive); in test [1] (setting [4]), 0.616. Further, the values for the cell count in test [1] (setting [5]) and in test [1] (setting [6]) were 944 and 1090, respectively. The figures for the z-score in test [2] (setting [7]) and in test [2] (setting [8]) were -0.188 (inactive) and -2.63, respectively.

Regarding `COC(=O)C(Cc1ccccc1)NC(=O)C(N)CC(=O)O` (stereo not drawn) (H-Asp-Phe-OMe; configuration not given here), the values for the fold change in test [1] (setting [3]) and in test [1] (setting [4]) were 0.938 (inactive) and 0.532, respectively. In addition, the cell count was found to be 8220 in test [1] (setting [5]) and 8770 in test [1] (setting [6]). Further, the z-score is -0.285 (inactive) in test [2] (setting [7]) and -0.555 in test [2] (setting [8]).

Turning to `COc1ccnc2[nH]cc(C(=O)C(=O)N3CCN(C(=O)c4ccccc4)CC3C)c12` (stereo unspecified), the fold change was 0.955 (inactive) in test [1] (setting [3]) and 0.698 in test [1] (setting [4]). The cell count turned out to be 9920 in test [1] (setting [5]) and 10400 in test [1] (setting [6]). In addition, the z-score in test [2] (setting [7]) was -0.419 (inactive); in test [2] (setting [8]), 0.811.

Regarding `COC1C[C@H]2CCC(C)[C@@](O)(O2)C(=O)C(=O)N2CCCC[C@H]2C(=O)OC(C(C)CC2CCC(OC(=O)C(C)(CO)CO)C(OC)C2)CC(=O)C(C)C=C(C)C(O)C(OC)C(=O)C(C)CC(C)C=CC=CC=C1C` (stereo partly specified), the fold change is 1.08 (inactive) in test [1] (setting [3]) and 0.974 in test [1] (setting [4]). In addition, the cell count in test [1] (setting [5]) was 3980; in test [1] (setting [6]), 3690. In addition, the z-score was 0.432 (inactive) in test [2] (setting [7]) and 0.402 in test [2] (setting [8]).

On to `CCCCCCCCCCCCCCCC(=O)OC1C(SC)OC(C(NC(=O)C2CC(CCC)CN2C)C(C)Cl)C(O)C1O` (stereo unspecified), for which the figures for the fold change in test [1] (setting [3]) and in test [1] (setting [4]) were 0.883 (inactive) and 0.558, respectively. In addition, the figures for the cell count in test [1] (setting [5]) and in test [1] (setting [6]) were 9240 and 10500, respectively. The results for the z-score in test [2] (setting [7]) and in test [2] (setting [8]) were -0.438 (inactive) and -0.237, respectively.

For the molecule `Cc1c(C(=O)Nc2ccc(N3CC(C)OC(C)C3)nc2)cccc1-c1ccc(OC(F)(F)F)cc1` (stereo unspecified), the fold change in test [1] (setting [3]) was 0.962 (inactive); in test [1] (setting [4]) it was 0.609. In addition, the cell count worked out at 6270 in test [1] (setting [5]) and 6520 in test [1] (setting [6]). For the same molecule, the figures for the z-score in test [2] (setting [7]) and in test [2] (setting [8]) were -0.33 (inactive) and 0.503, respectively.

Take `CCc1c(Cl)c(O)c(Cl)c(O)c1C(=O)OC1C(C)OC(OCC2=CC=CCC(O)C(C)=CC(CC)C(O[C@@H]3OC(C)(C)C(OC(=O)C(C)C)C(O)C3O)C(C)=CC(C)=CC[C@H](C(C)O)OC2=O)C(OC)C1O` (stereo partly specified): the fold change is 0.841 (inactive) in test [1] (setting [3]) and 0.698 in test [1] (setting [4]). Also, the cell count in test [1] (setting [5]) amounted to 6980; in test [1] (setting [6]), 8290. The z-score is -0.301 (inactive) in test [2] (setting [7]) and -0.0909 in test [2] (setting [8]).

On to `CC(C)(C)[N+]([O-])=Cc1ccc(S(=O)(=O)O)cc1S(=O)(=O)O`, for which the results for the fold change in test [1] (setting [3]) and in test [1] (setting [4]) were 0.908 (inactive) and 1.03, respectively. The cell count in test [1] (setting [5]) stood at 9880; in test [1] (setting [6]), 10900. Moreover, the z-score in test [2] (setting [7]) was -0.368 (inactive); in test [2] (setting [8]), 0.732.

As to `CN1CCCN(C(=O)c2cccc(-c3ccc(C=C4C(=O)Nc5ccc(Cl)cc54)o3)c2)CC1`, the fold change is 0.79 (inactive) in test [1] (setting [3]) and 4.28 in test [1] (setting [4]). The cell count in test [1] (setting [5]) is 2420; in test [1] (setting [6]), 3060. In addition, the z-score in test [2] (setting [7]) is 0.13 (inactive); in test [2] (setting [8]), -0.12.
